Source: PubChem (National Center for Advancing Translational Sciences (NCATS))
Shown are actives, neighbours in structure and some others; about 9% of the full set was active somewhere.
G9a inh: qHTS Assay for Inhibitors of Histone Lysine Methyltransferase G9a | Histone-lysine N-methyltransferase EHMT2 (Homo sapiens), Q96KQ7 | G9a H3K9 monomethylation, AlphaScreen, 2 h | Potency, µM (titrated, usually from 102 µM), usual class: inhibitors | 350,000 compounds, 8.8% hits | AID 504332, 2011; further: nearly all actives have a fitted effect of over 75% in size
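Using a bead-based AlphaScreen, monomethylated H3K9 product from 2 h room-temperature reactions (G9a 20 nM, peptide 500 nM, SAM 20 uM) was detected with 0.5 ug/mL rabbit anti-H3K9me1 antibody.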
JMJD2A Tudor: qHTS Assay for Inhibitors of JMJD2A-Tudor Domain. Lysine-specific demethylase 4A (Homo sapiens), O75164. AlphaScreen JMJD2A-Tudor / H3K4me3 peptide binding. Potency, µM (doses to about 114 µM), usual class: inhibitors. 390,000 compounds, 4.4% hits. AID 504339, 2011; further: nearly all actives have a fitted effect of over 50% in size
12-LOX inh: Primary qHTS assay for inhibitors of human arachidonate 12S-lipoxygenase (ALOX12): Round 2; Polyunsaturated fatty acid lipoxygenase ALOX12 (Homo sapiens), P18054; purified 12hLO, xylenol orange hydroperoxide absorbance; Potency, µM (series often up to 108 µM), actives largely listed as inhibitors; 580,000 compounds, 1.1% hits
Target sequence (P18054 whole entry, looked up): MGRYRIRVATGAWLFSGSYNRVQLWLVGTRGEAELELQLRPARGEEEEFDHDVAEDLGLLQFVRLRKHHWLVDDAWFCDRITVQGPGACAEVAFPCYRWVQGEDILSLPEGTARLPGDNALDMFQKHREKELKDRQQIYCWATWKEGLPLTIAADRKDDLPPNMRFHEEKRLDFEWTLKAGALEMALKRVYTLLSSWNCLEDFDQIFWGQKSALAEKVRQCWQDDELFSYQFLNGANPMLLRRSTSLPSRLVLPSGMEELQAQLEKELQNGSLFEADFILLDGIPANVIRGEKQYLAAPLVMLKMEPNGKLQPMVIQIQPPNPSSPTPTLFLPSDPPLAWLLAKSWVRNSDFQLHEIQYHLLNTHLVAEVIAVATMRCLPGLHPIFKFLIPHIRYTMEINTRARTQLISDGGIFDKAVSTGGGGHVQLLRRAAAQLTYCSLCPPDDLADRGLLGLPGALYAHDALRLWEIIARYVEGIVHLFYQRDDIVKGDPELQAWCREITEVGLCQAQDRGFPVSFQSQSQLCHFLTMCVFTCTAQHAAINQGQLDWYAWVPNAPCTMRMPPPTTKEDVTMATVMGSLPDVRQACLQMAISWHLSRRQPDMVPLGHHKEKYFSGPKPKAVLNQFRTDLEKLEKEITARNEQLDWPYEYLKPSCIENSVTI
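Purified human 12hLO (150 nM final) in 25 mM Hepes, 0.01% Triton X-100, pH 7.0 was preincubated 15 min at room temperature with compound. Then 40 uM arachidonic acid was added, 30 min. Hydroperoxide was read by Fe-XO absorbance ratio 573/405 nm.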
BAZ2B block: qHTS Assay for Inhibitors of BAZ2B; Potency, µM (highest dose often 114 µM), actives largely listed as inhibitors; Bromodomain adjacent to zinc finger domain protein 2B (Homo sapiens), Q9UIF8; 360,000 compounds, 4.4% hits; AlphaScreen BAZ2B-H3K14Ac peptide displacement; further: nearly all actives have a fitted effect of over 60% in size
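Compounds, titrated to a top concentration of 110 uM, were incubated 30 min at room temperature with preformed BAZ2B/acetyl-K14 H3 peptide complex (50 nM each). Proximity signal was measured by AlphaScreen after 20 min with beads.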
HP1b chromo inh: HTS for Inhibitors of HP1-beta Chromodomain Interactions with Methylated Histone Tails | Potency, µM (titrated, usually from 114 µM), usual class: inhibitors | Chromobox protein homolog 1 (Homo sapiens), P83916 | AID 540317, 2011 | AlphaScreen HP1-beta / biotin-H3K9me3 peptide binding | 390,000 compounds, 0.56% hits; further: nearly all actives have a fitted effect of over 70% in size
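HP1-beta protein (50 nM final) preincubated 30 min at room temperature with biotinylated H3(1-18)K9me3 peptide (50 nM) in PBS pH 7.4, 0.01% Tween-20, then compound added for 30 min. AlphaScreen streptavidin donor/nickel chelate acceptor beads (10 ug/mL final), 30 min dark, luminescence read.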
PLK1 PBD inh: qHTS for Inhibitors of PLK1-PDB (polo-like kinase 1 - polo-box domain): Primary Screen; Plk1 PBD binding of FITC phosphopeptide, fluorescence polarization; Serine/threonine-protein kinase PLK1 (Homo sapiens), P53350; AID 720504, 2013; Potency, µM, most hits filed as inhibitors; 360,000 compounds, 2.8% hits; further: series mostly up to about 57 µM; nearly all actives have a fitted effect of over 65% in size
Hits are given with their value; ! = a repeat was not active; [ ] = remark or other dose. The call rests on the fitted dose curve; in most records, active means well fitted curve in the direction sought with a large enough effect; inconclusive means small, poorly fitted or top-dose-only effect, or another doubt; inactive means no such curve, though single readings can be large; an effect the other way counts as inactive or inconclusive.

COc1ccc(NC(=O)c2c(NCc3sccc3C)sc3c2CCCCC3)c(OC)c1 was read as G9a inh 11µM, JMJD2A Tudor inconclusive, 12-LOX inh inactive, BAZ2B block 32µM and HP1b chromo inh inactive.
Screening Cc1nnsc1C(=O)NC1CCCc2c1cnn2-c1cc(F)cc(F)c1 (stereo not drawn) returned JMJD2A Tudor inactive, 12-LOX inh inactive, BAZ2B block inactive, HP1b chromo inh inactive and PLK1 PBD inh inactive.
For Cc1cccc(C)c1OCc1cn(CC(=O)c2ccc(O)cc2)nn1 the results were JMJD2A Tudor 89µM, 12-LOX inh inconclusive, HP1b chromo inh inactive and PLK1 PBD inh inactive.
For COc1c(F)c(F)c(CN2CC(=O)N(C)c3ccccc3C2=O)c(F)c1F the results were 12-LOX inh inactive.
For Cn1c(-c2ccccc2)c(C=O)c2ccccc21 the results were JMJD2A Tudor inactive, 12-LOX inh inactive, BAZ2B block inactive, HP1b chromo inh inactive and PLK1 PBD inh inactive.
Screening CCn1c(SCC(=O)OC)nc2sc3c(c2c1=O)CC(C)(C)OC3 returned G9a inh inactive[12.7 µM], JMJD2A Tudor inactive, 12-LOX inh inactive, BAZ2B block inactive, HP1b chromo inh inactive and PLK1 PBD inh inactive.
`COC(=O)c1sccc1S(=O)(=O)N1CCN(c2ccc(C)cc2C)CC1` gave G9a inh inactive, JMJD2A Tudor inactive, 12-LOX inh inactive, BAZ2B block inactive and HP1b chromo inh inactive.
`NS(=O)(=O)c1ccc(N=C2C(=O)Nc3ccccc32)cc1` gave JMJD2A Tudor inactive, 12-LOX inh inactive, BAZ2B block inactive, HP1b chromo inh inactive and PLK1 PBD inh inactive.
For O=C(O)CCC(=O)Nc1ccc(SSc2ccc(NC(=O)CCC(=O)O)cc2)cc1 the results were G9a inh inconclusive, JMJD2A Tudor inconclusive, 12-LOX inh inconclusive, BAZ2B block inactive, HP1b chromo inh inactive and PLK1 PBD inh 0.947µM.
O=C(CSCc1c(F)cccc1Cl)Nc1cccnc1 was read as G9a inh inactive, JMJD2A Tudor inactive, 12-LOX inh inactive, BAZ2B block inactive, HP1b chromo inh inactive and PLK1 PBD inh inactive.
CC1=C(C(=O)Nc2ccccc2)C(c2ccco2)C(C#N)=C(SCC(=O)Nc2cccc(C)c2C)N1 (stereo not drawn) was read as G9a inh inconclusive, JMJD2A Tudor inactive, 12-LOX inh inconclusive, BAZ2B block inactive, HP1b chromo inh inactive and PLK1 PBD inh inactive.
Screening O=C(C1=C(O)C(=O)N(CCCN2CCOCC2)C1c1ccccn1)c1cc2ccccc2o1 (stereo not drawn) returned G9a inh 40µM, JMJD2A Tudor inactive, 12-LOX inh inconclusive, BAZ2B block inconclusive, HP1b chromo inh inactive and PLK1 PBD inh inactive.
`CN(C)c1ccc(NC(=O)Cn2cc(S(=O)(=O)Cc3cccc(Cl)c3)c3ccccc32)cc1` gave G9a inh inconclusive, JMJD2A Tudor inactive, 12-LOX inh inactive, BAZ2B block inactive and HP1b chromo inh inactive.
For O=C(Nc1ccc2nccnc2c1)Nc1ccccc1Cl the results were G9a inh inconclusive, JMJD2A Tudor 20µM, 12-LOX inh inactive, BAZ2B block inactive, HP1b chromo inh inactive and PLK1 PBD inh 24µM.
Screening CCN(CC)P(=O)(Nc1cccc(C(F)(F)F)c1)c1ccc(N(C)C)cc1NC(=O)c1ccco1 (stereo not drawn) returned G9a inh 32µM, JMJD2A Tudor inconclusive, 12-LOX inh inactive, BAZ2B block inconclusive, HP1b chromo inh inactive and PLK1 PBD inh inactive.
Screening CCCC(=O)Nc1ccc(C(=O)/C=C/c2ccc(SC)cc2)cc1 returned JMJD2A Tudor inactive, 12-LOX inh inactive, BAZ2B block inactive, HP1b chromo inh inactive and PLK1 PBD inh inactive.
For CC#CCCC(=O)N1C=Cc2ccccc2C1C#N (stereo not drawn) the results were G9a inh inactive, JMJD2A Tudor inactive[11.4 µM], 12-LOX inh inactive, BAZ2B block inactive, HP1b chromo inh inconclusive and PLK1 PBD inh 11.9µM.
`O=C(NCc1cc(F)ccc1F)C1CCN(C(=O)c2ncn3c2COC(c2ccccc2)C3)CC1` (stereo not drawn) gave 12-LOX inh inactive.
CC1CCCCN1S(=O)(=O)c1cccc2cccnc12 (stereo not drawn) was read as G9a inh 32µM, JMJD2A Tudor inactive, 12-LOX inh inactive, BAZ2B block inactive, HP1b chromo inh inactive and PLK1 PBD inh inactive.
COc1ccc(CNC(=O)COc2cc(O)c3c(c2)OC(C)(C)CC3=O)c(OC)c1 was read as JMJD2A Tudor 89µM, 12-LOX inh inactive, BAZ2B block inactive, HP1b chromo inh inactive and PLK1 PBD inh inactive.
For COC(=O)CSC1=C(C#N)C(c2cccc(F)c2)CC(=O)N1 (stereo not drawn) the results were JMJD2A Tudor inactive, 12-LOX inh inconclusive, BAZ2B block inactive, HP1b chromo inh inactive and PLK1 PBD inh inactive.
Cc1n[nH]c(=S)n1/N=C/c1ccc(OCc2ccc(Cl)cc2)cc1 was read as G9a inh inconclusive, JMJD2A Tudor inactive, 12-LOX inh inconclusive, BAZ2B block inactive, HP1b chromo inh inactive and PLK1 PBD inh inactive.
For O=C(Cc1coc2ccc3ccccc3c12)NC1CCCc2ccccc21 (stereo not drawn) the results were G9a inh inactive, JMJD2A Tudor inactive, 12-LOX inh inactive, BAZ2B block inactive, HP1b chromo inh inactive and PLK1 PBD inh inactive.
Screening Cc1ccc(N(C)S(=O)(=O)c2nnc(NC(=O)c3ccco3)s2)cc1 returned G9a inh 4µM!, JMJD2A Tudor inconclusive, 12-LOX inh inactive, BAZ2B block inconclusive, HP1b chromo inh inactive and PLK1 PBD inh inactive.
Screening O=[N+]([O-])c1ccc(-c2nn(-c3ccccc3)cc2/C=N/n2c(-c3ccncc3)n[nH]c2=S)cc1 returned G9a inh inconclusive, JMJD2A Tudor inactive, 12-LOX inh inactive, BAZ2B block inactive, HP1b chromo inh inactive and PLK1 PBD inh inconclusive.
Screening O=C(CCCCCBr)N1CCC(CC2CC(c3cccc(Br)c3)=NO2)(C(=O)NCC2CCCCC2)CC1 (stereo not drawn) returned G9a inh 50µM, JMJD2A Tudor inconclusive, 12-LOX inh inconclusive, BAZ2B block inactive, HP1b chromo inh inactive and PLK1 PBD inh inactive.
`C=CCn1c(/N=C/c2ccc(OC)cc2)nc2ccccc21` gave G9a inh inactive, JMJD2A Tudor inactive, BAZ2B block inactive, HP1b chromo inh inactive and PLK1 PBD inh inactive.
For CCn1c2ccccc2c2cc(CNCCc3c[nH]c4ccccc34)ccc21 the results were 12-LOX inh 39.8µM.
For COCCOC(=O)c1oc2c(c1C)C(=O)CC(c1ccco1)C2 (stereo not drawn) the results were 12-LOX inh inactive.
CN1CCN(C(=O)c2ccc3c(c2)N(Cc2cccc(Cl)c2)C(=O)c2ccccc2S3(=O)=O)CC1 was read as G9a inh inactive, JMJD2A Tudor inactive, 12-LOX inh inactive, BAZ2B block inactive, HP1b chromo inh inactive and PLK1 PBD inh 27µM.
